Results reported in PubChem BioAssay (NCI).
About 83,000 compounds went through this panel and 20% of them were active in at least one assay; those are over-represented in the sample as a whole.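 The test compound was applied at a single concentration to cells in 96-well plates for 48 hours, and percent growth was recorded.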 A number with no mark means an inactive call. Calls of active or inactive are those of the source.

System: A549/ATCC NSCLC
Test: NCI-60 one-dose screen, 48 h (100 = growth as untreated, 0 = no growth, -100 = all killed)
Settings: 1 µM
Procedure: Growth inhibition of the A549/ATCC human Non-Small Cell Lung tumor cell line is measured as a screen for anti-cancer activity. Cells are grown in 96 well plates and exposed to the test compound for 48 hours. Compounds are tested at a single concentration, which is 10^-5 M for most compounds. The reported endpoint is percent growth (GI% or GIPRCNT), where numbers from 0 - 100% represent growth inhibition, and numbers from -100% - 0 represent cell death. For example, a value of 40 represents 60% growth inhibition. A value of 0 means no net growth occurred over the course of the experiment. A value of -40 indicates 40% of cells at the beginning of the experiment died by the end of the experiment. A value of -100 means all cells are dead at the end of the experiment.
NCI-60 Human Tumor Cell Lines Screen was performed using the standard one-dose NCI protocol, which is described in more detail at https://dtp.cancer.gov/discovery_development/nci-60/default.htm.
Compounds with GIPRCNT values below 10 were considered active. Activity score was based on GIPRCNT using the following formula: […]
Score is 0 for GIPRCNT values of 100 or above, 50 for GIPRCNT values of 0, and 100 for GIPRCNT values of -100.

Row | Compound | growth [%]
1 | CC/C(=C(/c1ccc(O)cc1)c1ccc(OCCN(C)C(=O)COCCOCCNC(=O)Cc2ccc3c(c2)CN([C@@H]2CCC(=O)NC2=O)C3=O)cc1)c1ccccc1 | 102
2 | CC/C(=C(\c1ccc(O)cc1)c1ccc(OCCN(C)C(=O)CCOCCNC(=O)c2ccc3c(c2)CN([C@@H]2CCC(=O)NC2=O)C3=O)cc1)c1ccccc1 | 85
3 | CC/C(=C(\c1ccc(O)cc1)c1ccc(OCCN(C)C(=O)COCCNC(=O)Cc2ccc3c(c2)CN([C@@H]2CCC(=O)NC2=O)C3=O)cc1)c1ccccc1 | 95.7

Same assay, conditions: 10 µM

Row | Compound | growth [%]
4 | CC/C(=C(/c1ccc(O)cc1)c1ccc(OCCN(C)C(=O)COCCOCCNC(=O)Cc2ccc3c(c2)CN([C@@H]2CCC(=O)NC2=O)C3=O)cc1)c1ccccc1 | 88.1
5 | CC/C(=C(\c1ccc(O)cc1)c1ccc(OCCN(C)C(=O)CCOCCNC(=O)c2ccc3c(c2)CN([C@@H]2CCC(=O)NC2=O)C3=O)cc1)c1ccccc1 | 82.2
6 | CC/C(=C(\c1ccc(O)cc1)c1ccc(OCCN(C)C(=O)COCCNC(=O)Cc2ccc3c(c2)CN([C@@H]2CCC(=O)NC2=O)C3=O)cc1)c1ccccc1 | 75.2

Same assay, conditions: 10 µM unless noted

Row | Compound | growth
7 | CC(=O)c1ccc2c(N)c(C(=O)Nc3ccc(C(F)(F)F)cc3)sc2n1 | 78.5%
8 | O=C1CCC(N2C(=O)c3cccc(NCCCCCC(=O)N4CCN(c5ccc6nc7c(nc6c5C(F)(F)F)C(=O)c5ncccc5C7=O)CC4)c3C2=O)C(=O)N1 (stereo not given) | -64.3% (active)
9 | COc1cc2cc(C(=O)N3C[C@@H](CCl)c4c3cc(OC(=O)N(CCC(=O)N3CCN(C)CC3)C3CCCCC3)c3ccccc43)[nH]c2c(OC)c1OC | -24.1% (active)
10 | O=C(Nc1ccc(Br)cc1)Nc1ccc(-c2ccc3c(c2)NC(=O)/C3=C\c2ccc[nH]2)cc1 | 37.7%
11 | N#CC1=C(c2ccco2)Nc2c(c(-c3ccccc3)nn2-c2ccccc2)C12C(=O)Nc1ccc(Br)cc12 (stereo not given) | 1.5% (active)
12 | C[C@@H](Nc1c(C#N)cnc2ccc(-c3cnc4[nH]ncc4c3)cc12)c1ccccc1 | 5.68% (active)
13 | COc1ccc2[nH]c(O)c(N=NC(=O)c3ccc4nc(-c5ccc(Cl)cc5)[nH]c4c3)c2c1 | 113%
14 | COc1ccc(NC(=O)CSc2nnc(-c3ccc(-c4nc5ccccc5[nH]4)cc3)o2)cc1 | 6.46% (active)
15 | Clc1ccc(Nc2nnc(-c3c[nH]c4ccccc34)o2)cc1 | 68.6%
16 | Fc1ccccc1CNc1nc(SCCN2CCOCC2)nc2c1cnn2CC(Cl)c1ccc(Br)cc1 (stereo not given) | 27.7%
17 | C/C(=N\Nc1ccc(S(N)(=O)=O)cc1)c1cnn(-c2cc(=O)[nH]c3ccc(Br)cc23)c1C | 100%
18 | COc1cc(NC(=O)CSc2nnc(-c3ccc(-c4nc5ccc(Cl)cc5[nH]4)cc3)o2)cc(OC)c1OC | 70.5%
19 | CC1=C(C(=O)Nc2ccccc2)C(c2cccc3ccccc23)n2c(nc3ccccc32)N1 (stereo not given) | 28.2%
20 | C/C(=N/O)c1ccc(NC(=O)CSc2nnc(-c3ccc(-c4nc5ccc(Cl)cc5[nH]4)cc3)o2)cc1 | -13.3% (active)
21 | COc1ccc(C2=Nc3c(N)nc(N)nc3NC(c3ccc(Oc4nc(Nc5ccc(F)cc5)nc(N(C)C)n4)c(OC)c3)C2)cc1 (stereo not given) | 75.5%
22 | Cc1ccc2nc(NC(=O)Nc3cccc(Cl)c3)sc2c1 | 106%
23 | CCCN(CCC)S(=O)(=O)c1ccc(C(=O)O)cc1.CCCN(CCC)S(=O)(=O)c1ccc(C(=O)O)cc1.[Cl][Pt+2][Cl].[NH2-].[NH2-] | 33%

Row | Compound | growth
24 | O=C(NNC(=O)c1ccc(OCc2nc3ccc(Cl)cc3[nH]2)cc1)Nc1ccc(Cl)c(C(F)(F)F)c1 | 57.1%
25 | O=CNc1cccc(-n2cnc3cc(-c4ccc(O)cc4)ccc32)c1 | 42.9%
26 | COc1cccc(NC(=O)c2ccc(NC(=O)CCl)s2)c1 | 39.7%
27 | CCCSc1nnc(-c2c(C)nc3sccn23)o1 | 98.2%
28 | CCCCC[C@@H]1C/C=C(\C)[C@@H](O)C(C)(C)C(=O)[C@@H](C)/C=C(\C)[C@@H]2C[C@H](O)C[C@](O)(CC(=O)O1)O2 | 36.8%
29 | COc1c(B(O)O)cc(F)cc1-c1nc2c(F)cc3[nH]ncc3c2c2c1CCCC2 | 2.51% (active)
30 | O=C(N=Nc1c(O)[nH]c2ccc(Cl)cc12)c1ccc2nc(-c3ccc(Cl)cc3)[nH]c2c1 | 41.5%
31 | COc1ccc2[nH]cc(-c3cc4nc(-c5cn(C)c6ncc(Br)cc56)cc(N)n4n3)c2c1 | -69.8% (active)
32 | C=CCSc1nnc(-c2ccc(-c3nc4ccc(Cl)cc4[nH]3)cc2)o1 | 60.3%
33 | Cc1ccc(C(=O)Nc2cc(-n3ccnc3C)cc(C(F)(F)F)c2)cc1C#Cc1cnc2cccnn12 | 11.3%
34 | CN1C(=O)/C(=C\C(=O)c2cc3ccccc3oc2=O)c2ccccc21 | 78.3%
35 | CN(CCSSCCN1CCOCC1)C(=O)Oc1cc2c(c3ccccc13)[C@H](CCl)CN2C(=O)c1cc2cc(OCCCN3CCC3)ccc2[nH]1 | -45.8% (active)
36 | COc1ccc(-c2nnc3c(/C=C/c4ccc(Br)cc4)nc4ccccc4n23)cc1 | 75.8%
37 | O=C1Nc2cc(-c3ccc(NS(=O)(=O)c4ccc([N+](=O)[O-])cc4)cc3)ccc2/C1=C/c1ccc[nH]1 | -31.9% (active)
38 | O=C(NC(=S)N1CCN(c2ncnc3c2cnn3-c2ccccc2)CC1)c1ccc(F)cc1 | 76.2%
39 | COc1ccc(NC(=O)Cn2c(/C=C/c3ccc([N+](=O)[O-])cc3)nc3ccccc3c2=O)cc1 | 75.9%
40 | CN1CCN(C(=O)CCN(C(=O)Oc2cc3c(c4ccccc24)[C@H](CCl)CN3C(=O)c2cc3cc(OCCCN4CCC4)ccc3[nH]2)[C@H]2CCSSC2)CC1 | -61.5% (active)
